Laboratory results reported in PubChem BioAssay (NCI).
About 83,000 compounds went through this panel and 20% of them were active in at least one assay; those are over-represented in the sample as a whole.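 Activity criterion: percent growth below 10, measured after cells in 96-well plates were exposed to a single compound concentration for 48 hours.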 A number with no mark means an inactive call. Calls of active or inactive are those of the source.

Legend:
Assay in all cases: NCI-60 one-dose screen, 48 h (100 = growth as untreated, 0 = no growth, -100 = all killed)
Settings in all cases: 10 µM unless noted
RPMI-8226 leukemia = tested on: RPMI-8226 leukemia
OVCAR-8 ovarian = tested on: OVCAR-8 ovarian
OVCAR-5 ovarian = tested on: OVCAR-5 ovarian
OVCAR-4 ovarian = tested on: OVCAR-4 ovarian
SK-OV-3 ovarian = tested on: SK-OV-3 ovarian
OVCAR-3 ovarian = tested on: OVCAR-3 ovarian
HS 578T breast = tested on: HS 578T breast
NCI/ADR-RES ovarian = tested on: NCI/ADR-RES ovarian
T-47D breast = tested on: T-47D breast
IGROV1 ovarian = tested on: IGROV1 ovarian

Structure (SMILES)	growth (RPMI-8226 leukemia)	growth (OVCAR-8 ovarian)	growth (OVCAR-5 ovarian)	growth (OVCAR-4 ovarian)	growth (SK-OV-3 ovarian)	growth (OVCAR-3 ovarian)	growth (HS 578T breast)	growth (NCI/ADR-RES ovarian)	growth (T-47D breast)	growth (IGROV1 ovarian) [%]
N#CC(C#N)=Cc1c(-c2ccccc2)[nH]c2ccccc12	-24.8% (active)	32.4%	75.3%	65.7%	25.3%	-27.5% (active)	-1.19% (active)	16.2%	38.6%	–
O=C(O)CCC(=O)c1ccc(C2CCCCCC2)cc1	95.8%	102%	105%	102%	103%	105%	102%	102%	96.2%	–
COc1ccc(/C=C2\N=C(c3ccccc3)N(c3ccc(-c4nc5ccc(C)cc5s4)cc3)C2=O)cc1	69.3%	92%	84.7%	64.6%	94.2%	72.2%	102%	93.6%	54.1%	–
CC1=CCC(OC(=O)C(C)(C)CCC(O)(C(=O)OC2(C(C)C)CCC3(C)OC3C2)C(C)C)(C(C)C)CC1 (configuration not stated)	-37.8% (active)	-41.7% (active)	-77.9% (active)	-84.1% (active)	-92.2% (active)	-97% (active)	-7.09% (active)	-9.23% (active)	-55.2% (active)	–
Cc1nc(Nc2ccccn2)sc1C(=O)/C=C/c1ccc(Cl)cc1	12%	10.1%	38.7%	54%	26.9%	-23.2% (active)	18.5%	3.2% (active)	58.1%	–
O=c1oc2ccc(F)cc2c(=O)n1-c1ccc(Cl)cc1F	-23.1% (active)	9.27% (active)	17.6%	13.3%	-11.5% (active)	8.61% (active)	-0.15% (active)	2.98% (active)	-19% (active)	18.9
O=C1/C=C/[C@@H](O)[C@@H]2C[C@@H](O)C[C@H]2/C=C/CCCCO1	-39.2% (active)	12.5%	36.6%	20.9%	13%	-31.3% (active)	23.3%	9.26% (active)	-11.1% (active)	–
N[C@@H](CC/[N+]([O-])=N/O)C(=O)O	101%	109%	100%	105%	105%	102%	98.4%	103%	94.4%	–
COc1cc(NC(=O)CCSc2nc3ccccc3c(=O)n2CCc2ccccn2)cc(OC)c1OC	79%	79.1%	89.4%	46.6%	78.9%	110%	89.2%	89.4%	69.7%	–
CN(C)c1ccc(/C=C/c2ccnc3c(O)cccc23)cc1	1.91% (active)	8.43% (active)	35.5%	31.9%	24.7%	29.7%	43%	19.5%	16.9%	11.4
CCOc1ccc2nc(C)cc(Nc3ccc(Br)cc3)c2c1	82.6%	97.9%	97.7%	82.2%	101%	107%	117%	95.4%	97.1%	–
O=C(Cc1ccccc1)NC(c1ccc(Cl)cc1)c1c(O)ccc2ccccc12 (configuration not stated)	-20.8% (active)	5.43% (active)	45.7%	21.7%	36.1%	-22.9% (active)	54.1%	9.15% (active)	10.8%	–
O=C1NC(=O)C(=Cc2cn(Cc3cn(Cc4ccc(Cl)cc4Cl)nn3)c3ccccc23)C(=O)N1	83%	83%	50.8%	82.4%	69%	92.4%	87.5%	96.9%	64.7%	–
O=C(CCc1nnc2sc(Cc3ccccc3Cl)nn12)c1nc2ncccc2[nH]1	103%	93.4%	93.3%	92.5%	108%	96.9%	88.7%	95.4%	90.6%	–
CN(O)c1nc(N(C)O)nc(N2CCOCC2)n1	36.8%	33.8%	68.9%	1.09% (active)	8.47% (active)	5.41% (active)	75.9%	21.6%	40.9%	–
